Reference: PubChem BioAssay (NCATS)
“And” between values parts separate entries of the source, which are not always exact repeats. Equal values may be shown once. Records with an inconclusive call do not appear. A call without a number means that no potency is given here. The source made the active and inactive calls. Unless noted, calls come from the whole dose curve; as a rule, active = well fitted inhibition curve with a large enough effect; inconclusive = small, poorly fitted or top-dose-only effect; inactive = flat fitted curve, though single readings scatter.

What was measured:
[1] = qHTS profiling for inhibitors of Plasmodium falciparum proliferation (AID 504749); note: nearly all actives have a fitted effect of over 60% in size; conditions: P. falciparum in erythrocytes, SYBR Green DNA, 72 h
Outline: (§1)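 Each compound contacts P. falciparum-infected red blood cells for 72 h at 37 C; lysis buffer (Tris, EDTA, saponin, Triton X, SYBR Green I) is added and fluorescence measured next morning; values normalized to controls.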

3D7 = test: as above; conditions: P. falciparum in erythrocytes, SYBR Green DNA, 72 h; series mostly up to 28.7 µM
Outline: as §1

ATS189 = test: as above; conditions: P. falciparum in erythrocytes, SYBR Green DNA, 72 h; series mostly up to 28.7 µM
Outline: as §1

C2A = test: as above; conditions: P. falciparum in erythrocytes, SYBR Green DNA, 72 h; series mostly up to 28.7 µM
Outline: as §1

CP185 = test: as above; conditions: P. falciparum in erythrocytes, SYBR Green DNA, 72 h; series mostly up to 28.7 µM
Outline: as §1

CP192 = test: as above; conditions: P. falciparum in erythrocytes, SYBR Green DNA, 72 h; series mostly up to 28.7 µM
Outline: as §1

CP201 = test: as above; conditions: P. falciparum in erythrocytes, SYBR Green DNA, 72 h; series mostly up to 28.7 µM
Outline: as §1

CP211 = test: as above; conditions: P. falciparum in erythrocytes, SYBR Green DNA, 72 h; series mostly up to 28.7 µM
Outline: as §1

CP215 = test: as above; conditions: P. falciparum in erythrocytes, SYBR Green DNA, 72 h; series mostly up to 28.7 µM
Outline: as §1

7G8 = test: as above; conditions: P. falciparum in erythrocytes, SYBR Green DNA, 72 h; series mostly up to 28.7 µM
Outline: as §1

AA1029 = test: as above; conditions: P. falciparum in erythrocytes, SYBR Green DNA, 72 h; series mostly up to 28.7 µM
Outline: as §1

AS120 = test: as above; conditions: P. falciparum in erythrocytes, SYBR Green DNA, 72 h; series mostly up to 28.7 µM
Outline: as §1

ATS95 = test: as above; conditions: P. falciparum in erythrocytes, SYBR Green DNA, 72 h; series mostly up to 28.7 µM
Outline: as §1

CP191 = test: as above; conditions: P. falciparum in erythrocytes, SYBR Green DNA, 72 h; series mostly up to 28.7 µM
Outline: as §1

CP194 = test: as above; conditions: P. falciparum in erythrocytes, SYBR Green DNA, 72 h; series mostly up to 28.7 µM
Outline: as §1

[2] = qHTS for identification of novel therapeutic agents for treatment of microphthalmiaassociated transcription factor (MiT) renal cell carcinoma (RCC) (AID 1963991; calls by dose curve); conditions: CellTiter-Glo, 48 h; for z-score: stronger effect = lower value
Outline: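 Three TFE3-fusion RCC cell lines (UOK109, UOK124, UOK145), 500 cells/well, were exposed to the 1912-compound MIPE 4.0 library for 48 hours at 37 C. Viability was read by CellTiter-Glo luminescence, normalised to DMSO (100%) and empty wells (0%), with 11-concentration curve fits.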

[3] = at 28.7 µM (top of the series), parasite line A
[4] = at 28.7 µM (top of the series), parasite line B
[5] = TFE3-RCC UOK109 viability, measured here: UOK109 Z-AUC
[6] = TFE3-RCC viability, measured here: UOK124 Z-AUC
[7] = TFE3-RCC viability, measured here: UOK145 Z-AUC
Potency is the fitted concentration of half-maximal effect.

## Cc1cccc(C)c1OCC(C)N (stereo unspecified)
[1]; [3]
  activity, negative = inhibition: 7.67% (inactive)
[1]; [4]
  activity, negative = inhibition: -7.13% (inactive)
3D7
  outcome: inactive
ATS189
  Potency: inactive
C2A
  outcome: inactive
CP185
  outcome: inactive
CP192
  Potency: inactive
CP201
  outcome: inactive
CP211
  Potency: inactive
CP215
  Potency: inactive

## COCCCCC(=NOCCN)c1ccc(C(F)(F)F)cc1
CP192
  Potency: inactive

## COc1ccccc1N1CCN(CCCNc2cc(=O)n(C)c(=O)n2C)CC1
[1]; [3]
  activity, negative = inhibition: -3.41% (inactive) and -6.84% (inactive)
[1]; [4]
  activity, negative = inhibition: -11.7% (inactive) and -0.932% (inactive)
3D7
  outcome: inactive
7G8
  Potency: inactive
AA1029
  outcome: inactive
AS120
  Potency: inactive
ATS189
  Potency: inactive
ATS95
  outcome: inactive
C2A
  outcome: inactive
CP185
  outcome: inactive
CP191
  Potency: inactive
CP192
  Potency: inactive
CP194
  Potency: inactive
CP201
  outcome: inactive
CP211
  Potency: inactive
CP215
  Potency: inactive

## Clc1ccc(-c2nc3sccn3c2C=NOCc2ccc(Cl)c(Cl)c2)cc1
[2]; [5]
  z-score: 0.77
[2]; [6]
  z-score: 0.598
[2]; [7]
  z-score: 0.227

## CC1(C)O[C@H]2C[C@@H]3[C@H]4CCC5=CC(=O)C=C[C@]5(C)[C@@]4(F)[C@@H](O)C[C@]3(C)[C@]2(C(=O)CO)O1
[1]; [3]
  activity, negative = inhibition: -0.373% (inactive)
[1]; [4]
  activity, negative = inhibition: -9.39% (inactive)
3D7
  outcome: inactive
7G8
  Potency: 8.91 µM (active)
AA1029
  outcome: inactive
ATS189
  Potency: inactive
ATS95
  outcome: inactive
C2A
  outcome: inactive
CP185
  outcome: inactive
CP191
  Potency: inactive
CP192
  Potency: inactive
CP194
  Potency: inactive
CP201
  outcome: inactive
CP211
  Potency: inactive
CP215
  Potency: inactive

## NCCS
[1]; [3]
  activity, negative = inhibition: 9.12% (inactive)
[1]; [4]
  activity, negative = inhibition: 7.21% (inactive)
3D7
  outcome: inactive
7G8
  Potency: inactive
AA1029
  outcome: inactive
AS120
  Potency: inactive
ATS189
  Potency: inactive
ATS95
  outcome: inactive
C2A
  outcome: inactive
CP185
  outcome: inactive
CP191
  Potency: inactive
CP192
  Potency: inactive
CP194
  Potency: inactive
CP201
  outcome: inactive
CP211
  Potency: inactive
CP215
  Potency: inactive

## CCN(CC)CCNC(=O)c1ccc(N)cc1
[1]; [3]
  activity, negative = inhibition: 6.98% (inactive)
[1]; [4]
  activity, negative = inhibition: 5.88% (inactive)
3D7
  outcome: inactive
7G8
  Potency: inactive
AA1029
  outcome: inactive
AS120
  Potency: inactive
ATS189
  Potency: inactive
ATS95
  outcome: inactive
C2A
  outcome: inactive
CP185
  outcome: inactive
CP191
  Potency: inactive
CP192
  Potency: inactive
CP194
  Potency: inactive
CP201
  outcome: inactive
CP211
  Potency: inactive
CP215
  Potency: inactive

## CCC(CC)[C@H](NC(C)=O)[C@@H]1[C@H](O)[C@@H](C(=O)O)C[C@@H]1N=C(N)N
[2]; [5]
  z-score: 0.127
[2]; [6]
  z-score: -0.172
[2]; [7]
  z-score: -0.0122

## O=C(O)c1cc(-c2ccccc2)nc2ccccc12
[1]; [3]
  activity, negative = inhibition: -2.25% (inactive)
[1]; [4]
  activity, negative = inhibition: 7.48% (inactive)
3D7
  outcome: inactive
7G8
  Potency: inactive
AA1029
  outcome: inactive
AS120
  Potency: inactive
ATS189
  Potency: inactive
ATS95
  outcome: inactive
C2A
  outcome: inactive
CP185
  outcome: inactive
CP191
  Potency: inactive
CP192
  Potency: inactive
CP194
  Potency: inactive
CP201
  outcome: inactive
CP211
  Potency: inactive
CP215
  Potency: inactive

## O=C(O)Cc1cccc2ccccc12
[1]; [3]
  activity, negative = inhibition: 12.1% (inactive)
[1]; [4]
  activity, negative = inhibition: 6.39% (inactive)
3D7
  outcome: inactive
7G8
  Potency: inactive
AA1029
  outcome: inactive
AS120
  Potency: inactive
ATS189
  Potency: inactive
ATS95
  outcome: inactive
C2A
  outcome: inactive
CP185
  outcome: inactive
CP191
  Potency: inactive
CP192
  Potency: inactive
CP194
  Potency: inactive
CP201
  outcome: inactive
CP211
  Potency: inactive
CP215
  Potency: inactive

## CN(C)CCC(c1ccccc1)c1ccccn1 (stereo unspecified)
[1]; [3]
  activity, negative = inhibition: 8.91% (inactive)
[1]; [4]
  activity, negative = inhibition: 5.22% (inactive)
3D7
  outcome: inactive
7G8
  Potency: 5.62 µM (active)
AS120
  Potency: inactive
ATS189
  Potency: inactive
C2A
  outcome: inactive
CP191
  Potency: inactive
CP201
  outcome: inactive
CP211
  Potency: inactive

## CCN(CC)CCOC(=O)c1ccc(N)cc1
[1]; at 12.8 µM (top of the series), parasite line A
  activity, negative = inhibition: -0.702% (inactive)
3D7
  outcome: inactive
7G8
  Potency: inactive
AA1029
  outcome: inactive
AS120
  Potency: inactive
ATS189
  Potency: inactive
ATS95
  outcome: inactive
C2A
  outcome: inactive
CP185
  outcome: inactive
CP191
  Potency: inactive
CP192
  Potency: inactive
CP194
  Potency: inactive
CP201
  outcome: inactive
CP211
  Potency: inactive
CP215
  Potency: inactive

## O=C1Nc2ccc(Cl)cc2C(C#CC2CC2)(C(F)(F)F)O1 (stereo unspecified)
[1]; [3]
  activity, negative = inhibition: -18.6% (inactive)
[1]; [4]
  activity, negative = inhibition: 0.376% (inactive)
3D7
  outcome: inactive
7G8
  Potency: 11.2 µM (active)
AA1029
  outcome: inactive
ATS189
  Potency: inactive
ATS95
  outcome: inactive
C2A
  outcome: inactive
CP185
  outcome: inactive
CP191
  Potency: inactive
CP192
  Potency: inactive
CP201
  outcome: inactive
CP211
  Potency: inactive

## CO[C@H]1C[C@@H]2CC[C@@H](C)[C@@](O)(O2)C(=O)C(=O)N2CCCC[C@@H]2C(=O)O[C@H]([C@H](C)C[C@@H]2CC[C@H](OP(C)(C)=O)[C@H](OC)C2)CC(=O)[C@H](C)C=C(C)[C@@H](O)[C@@H](OC)C(=O)[C@H](C)C[C@H](C)C=CC=CC=C1C
[2]; [5]
  z-score: 0.0461
[2]; [6]
  z-score: 0.621
[2]; [7]
  z-score: -0.765

## CC(=O)c1ccc(S(=O)(=O)NC(=O)NC2CCCCC2)cc1
[1]; [3]
  activity, negative = inhibition: 3.57% (inactive)
[1]; [4]
  activity, negative = inhibition: 7.49% (inactive)
3D7
  outcome: inactive
7G8
  Potency: inactive
AA1029
  outcome: inactive
AS120
  Potency: inactive
ATS189
  Potency: inactive
ATS95
  outcome: inactive
C2A
  outcome: inactive
CP185
  outcome: inactive
CP191
  Potency: inactive
CP192
  Potency: inactive
CP194
  Potency: inactive
CP201
  outcome: inactive
CP211
  Potency: inactive
CP215
  Potency: inactive

## CC(=NNC(=S)N1CCC1)c1ccccn1
[2]; TFE3-RCC UOK109 viability, active = Z-AUC below -0.8 in all three lines
  Potency: 0.00332 µM (active)
[2]; [5]
  z-score: -4
[2]; [6]
  z-score: -1.96
[2]; [7]
  z-score: -2.39

## CCN1CCC[C@H]1CNC(=O)c1cc(S(N)(=O)=O)ccc1OC
[1]; [3]
  activity, negative = inhibition: 7.08% (inactive)
[1]; [4]
  activity, negative = inhibition: 23% (inactive)
3D7
  outcome: inactive
7G8
  Potency: inactive
AA1029
  outcome: inactive
AS120
  Potency: inactive
ATS189
  Potency: inactive
ATS95
  outcome: inactive
C2A
  outcome: inactive
CP185
  outcome: inactive
CP191
  Potency: inactive
CP192
  Potency: inactive
CP194
  Potency: inactive
CP201
  outcome: inactive
CP211
  Potency: inactive
CP215
  Potency: inactive

## O=C(NCCN1CCOCC1)c1ccc(Cl)cc1
[1]; [3]
  activity, negative = inhibition: 9.62% (inactive)
[1]; [4]
  activity, negative = inhibition: 3.61% (inactive)
3D7
  outcome: inactive
7G8
  Potency: inactive
AA1029
  outcome: inactive
AS120
  Potency: inactive
ATS189
  Potency: inactive
ATS95
  outcome: inactive
C2A
  outcome: inactive
CP185
  outcome: inactive
CP191
  Potency: inactive
CP192
  Potency: inactive
CP194
  Potency: inactive
CP201
  outcome: inactive
CP211
  Potency: inactive
CP215
  Potency: inactive

## C[N+](C)(C)CCCCCC[N+](C)(C)C
[1]; [3]
  activity, negative = inhibition: 4.23% (inactive)
[1]; [4]
  activity, negative = inhibition: 5.66% (inactive)
3D7
  outcome: inactive
7G8
  Potency: inactive
AA1029
  outcome: inactive
AS120
  Potency: inactive
ATS189
  Potency: inactive
ATS95
  outcome: inactive
C2A
  outcome: inactive
CP185
  outcome: inactive
CP191
  Potency: inactive
CP192
  Potency: inactive
CP194
  Potency: inactive
CP201
  outcome: inactive
CP211
  Potency: inactive
CP215
  Potency: inactive

## O=c1[nH]cnc2c1ncn2[C@H]1CC[C@@H](CO)O1
[1]; [3]
  activity, negative = inhibition: -0.993% (inactive)
[1]; [4]
  activity, negative = inhibition: 7.28% (inactive)
3D7
  outcome: inactive
7G8
  Potency: 10 µM (active)
AA1029
  outcome: inactive
AS120
  Potency: inactive
ATS189
  Potency: inactive
ATS95
  outcome: inactive
C2A
  outcome: inactive
CP185
  outcome: inactive
CP192
  Potency: inactive
CP194
  Potency: inactive
CP201
  outcome: inactive
CP211
  Potency: inactive
CP215
  Potency: inactive
